PubChem BioAssay (NCATS)
Where “and” joins values, the source holds several entries; their conditions need not be identical. Identical values can stand only once. Inconclusive results are not listed. A structure can be active in one record and inactive in another. Calls of active or inactive are those of the source. Unless noted, calls follow the shape of the dose curve; as a rule, active = well fitted curve in the direction sought with a large enough effect; inconclusive = small, poorly fitted or top-dose-only effect, or another doubt; inactive = no such curve, though single readings can be large; an effect the other way counts as inactive or inconclusive.

What was measured:
[1] = tested on: MKL-2; assay: qHTS assay to identify novel small-molecules to repurpose for Merkel cell carcinoma treatment (AID 1296009); conditions: MCC and control cell lines, CellTiter-Glo viability, 72 h; series mostly up to 46 µM; also: % is scaled to controls: 0 for no effect and ±100 for the full control effect; nearly all actives have a fitted effect of over 60% in size
Outline: (§1)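 Cell viability, measured as CellTiter-Glo luminescence, was normalized between DMSO and no-cell wells. The cells had been exposed to 8- or 11-point compound dilutions for 72 hr at 37 degree celsius.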

[2] = tested on: UISO; assay: as above; conditions: MCC and control cell lines, CellTiter-Glo viability, 72 h; series mostly up to 46 µM
Outline: as §1

[3] = tested on: WaGa; assay: as above; conditions: MCC and control cell lines, CellTiter-Glo viability, 72 h; series mostly up to 46 µM
Outline: as §1

[4] = tested on: C33A; assay: Primary qHTS to identify gynecologic anti-cancer compounds using libraries of approved drugs and bioactive compounds (AID 1345084); conditions: Gynecologic cancer cell panel viability, ATPlite luminescence, 48 h; series mostly up to 57.5 µM; also: % is scaled to controls: 0 for no effect and ±100 for the full control effect; nearly all actives have a fitted effect of over 55% in size
Outline: (§2)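 Cells, 1,000 per well, were allowed to settle for 16 h at 37 C before compound addition. Five concentrations were tested for 48 h, and viability was read by ATPlite luminescence after 15 min at room temperature.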

[5] = tested on: CAOV3; assay: as above; conditions: Gynecologic cancer cell panel viability, ATPlite luminescence, 48 h; series mostly up to 57.5 µM
Outline: as §2

[6] = tested on: CASKI; assay: as above; conditions: Gynecologic cancer cell panel viability, ATPlite luminescence, 48 h; series mostly up to 57.5 µM
Outline: as §2

[7] = tested on: Es-2; assay: as above; conditions: Gynecologic cancer cell panel viability, ATPlite luminescence, 48 h; series mostly up to 57.5 µM
Outline: as §2

[8] = tested on: HeLa; assay: as above; conditions: Gynecologic cancer cell panel viability, ATPlite luminescence, 48 h; series mostly up to 57.5 µM
Outline: as §2

[9] = tested on: Hek293T; assay: as above; conditions: Gynecologic cancer cell panel viability, ATPlite luminescence, 48 h, control line for the selectivity index; series mostly up to 57.5 µM
Outline: as §2

[10] = tested on: JEG-3; assay: as above; conditions: Gynecologic cancer cell panel viability, ATPlite luminescence, 48 h; series mostly up to 57.5 µM
Outline: as §2

[11] = tested on: OV90; assay: as above; conditions: Gynecologic cancer cell panel viability, ATPlite luminescence, 48 h; series mostly up to 57.5 µM
Outline: as §2

[12] = tested on: PA-1; assay: as above; conditions: Gynecologic cancer cell panel viability, ATPlite luminescence, 48 h; series mostly up to 57.5 µM
Outline: as §2

[13] = tested on: SKOV3; assay: as above; conditions: Gynecologic cancer cell panel viability, ATPlite luminescence, 48 h; series mostly up to 57.5 µM
Outline: as §2

[14] = tested on: Tov-21-G; assay: as above; conditions: Gynecologic cancer cell panel viability, ATPlite luminescence, 48 h; series mostly up to 57.5 µM
Outline: as §2

[15] = tested on: Tov112D; assay: as above; conditions: Gynecologic cancer cell panel viability, ATPlite luminescence, 48 h; series mostly up to 57.5 µM
Outline: as §2

[16] = Drug repurposing screens with cells derived from glioblastoma tumor samples (AID 1345199); conditions: GBM patient neurospheres viability, ATP luminescence, 48 h; also: nearly all actives have a fitted effect of over 40% in size; also: potency is read from the fitted curve at half-maximal effect; as to activity, negative = cell killing: % is scaled to controls: 0 for no effect and ±100 for the full control effect
Outline: (§3)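 Primary testing used CD133+ neurospheres from four GBM patients, seven concentrations, 48 h exposure and ATP-based viability; confirmation added three slower-growing patient lines.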

[17] = tested on: astro; assay: as above; conditions: viability, ATP luminescence, 48 h; series mostly up to 45.9 µM
Outline: as §3

[18] = biological target: Nuclear receptor subfamily 1 group I member 2 (Rattus norvegicus) (UniProt Q9R1A7); assay: qHTS assay for small molecule activators of the rat pregnane X receptor (rPXR) signaling pathway (AID 651751; call rule not given here; also: 0% is about no effect); conditions: rPXR reporter cells, luciferase (One-Glo), 24 h
[19] = qHTS assay for small molecule activators of the human pregnane X receptor (PXR) signaling pathway (AID 720659; call rule not given here; also: 0% is about no effect)
[20] = at 45.9 µM (top of the series), tumour line B
[21] = at 45.9 µM (top of the series), tumour line D
[22] = at 46 µM (top of the series), tumour line A
[23] = at 46.1 µM (top of the series), tumour line C

Chain of Nuclear receptor subfamily 1 group I member 2 (Rattus norvegicus) (Q9R1A7 whole entry, looked up): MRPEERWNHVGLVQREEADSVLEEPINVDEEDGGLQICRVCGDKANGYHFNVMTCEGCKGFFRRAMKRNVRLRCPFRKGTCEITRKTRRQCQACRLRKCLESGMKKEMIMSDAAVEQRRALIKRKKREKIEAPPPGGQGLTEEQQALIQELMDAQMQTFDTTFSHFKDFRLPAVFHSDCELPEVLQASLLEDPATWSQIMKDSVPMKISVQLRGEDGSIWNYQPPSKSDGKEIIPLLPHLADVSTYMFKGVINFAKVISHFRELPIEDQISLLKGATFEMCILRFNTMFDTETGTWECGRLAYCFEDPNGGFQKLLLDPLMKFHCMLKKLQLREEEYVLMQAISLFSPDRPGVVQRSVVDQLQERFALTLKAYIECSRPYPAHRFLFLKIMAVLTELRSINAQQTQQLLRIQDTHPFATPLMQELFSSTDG

NCCC(O)(P(=O)(O)O)P(=O)(O)O
inactive: Potency [1] | Potency [2] | Potency [3] | Potency [4] | Potency [5] | Potency [6] | Potency [7] | Potency [8] | Potency [9] | Potency [10] | Potency [11] | Potency [12] | Potency [13] | Potency [14] | Potency [15] | activity, negative = cell killing [16, 20] -6.03% | activity, negative = cell killing [16, 21] -13.5% | activity, negative = cell killing [16, 22] -19.5% | activity, negative = cell killing [16, 23] -12.2% | Potency [17]

OC(CCN1CCCCC1)(c1ccccc1)c1ccccc1
active: Potency ([16]; tumour line A) 12.6 µM
inactive: Potency [1] | Potency [2] | Potency [3] | Potency [4] | Potency [5] | Potency [6] | Potency [7] | Potency [8] | Potency [9] | Potency [10] | Potency [11] | Potency [12] | Potency [13] | Potency [14] | Potency [15] | activity, negative = cell killing [16, 20] -13.7% | activity, negative = cell killing [16, 21] -5.27% | activity, negative = cell killing [16, 23] 4.07% | Potency [17]

Cc1cc(=O)n(-c2ccccc2)n1C
inactive: Potency [1] | Potency [2] | Potency [3] | Potency [4] | Potency [5] | Potency [6] | Potency [7] | Potency [8] | Potency [9] | Potency [10] | Potency [11] | Potency [12] | Potency [13] | Potency [14] | Potency [15] | activity, negative = cell killing [16, 20] -5.78% | activity, negative = cell killing [16, 21] 0.358% | activity, negative = cell killing [16, 22] -19.4% | activity, negative = cell killing [16, 23] -23.6% | Potency [17] | max response [18] 0.521% | outcome [19]

CCOC(=O)OC(C)OC1=C(C(=O)Nc2ccccn2)N(C)S(=O)(=O)c2ccccc21 (stereo unspecified)
inactive: Potency [1] | Potency [2] | Potency [3] | Potency [4] | Potency [5] | Potency [6] | Potency [7] | Potency [8] | Potency [9] | Potency [10] | Potency [11] | Potency [12] | Potency [13] | Potency [14] | Potency [15] | activity, negative = cell killing [16, 20] -23.8% | activity, negative = cell killing [16, 21] -1.93% | activity, negative = cell killing [16, 23] 20.6% | Potency [17]

Nc1ccc(C(=O)O)cc1
inactive: Potency [1] | Potency [2] | Potency [3] | Potency [4] | Potency [5] | Potency [6] | Potency [7] | Potency [8] | Potency [9] | Potency [10] | Potency [11] | Potency [12] | Potency [13] | Potency [14] | Potency [15] | activity, negative = cell killing [16, 20] -6.59% | activity, negative = cell killing [16, 21] -1.8% | activity, negative = cell killing [16, 22] -31.3% | activity, negative = cell killing [16, 23] -10.3% | Potency [17] | max response [18] -6.06% | outcome [19]

O=C1OC2(c3ccc(O)cc3Oc3cc(O)ccc32)c2ccccc21
inactive: Potency [1] | Potency [2] | Potency [3] | Potency [4] | Potency [5] | Potency [6] | Potency [7] | Potency [8] | Potency [9] | Potency [10] | Potency [11] | Potency [12] | Potency [13] | Potency [14] | Potency [15] | activity, negative = cell killing [16, 20] -8.7% and -8.22% | activity, negative = cell killing [16, 21] -3.66% and -8.86% | activity, negative = cell killing [16, 22] -6.74% | activity, negative = cell killing [16, 23] 11.7% and -10.7%

CNC(=O)CN(CCN(CCN(CC(=O)[O-])CC(=O)NC)CC(=O)[O-])CC(=O)[O-].O.[Gd+3]
active: Potency ([16]; tumour line A) 35.5 µM
inactive: Potency [1] | Potency [2] | Potency [3] | Potency [4] | Potency [5] | Potency [6] | Potency [7] | Potency [8] | Potency [9] | Potency [10] | Potency [11] | Potency [12] | Potency [13] | Potency [14] | Potency [15] | activity, negative = cell killing [16, 20] 8.28% and -4.12% | activity, negative = cell killing [16, 21] 7.83% and 10.5% | activity, negative = cell killing [16, 22] -5.02% | activity, negative = cell killing [16, 23] -11.8% and -0.805% | Potency [17]

CC(=O)OCC(=O)[C@@]12N=C(C)O[C@@H]1C[C@H]1[C@@H]3CCC4=CC(=O)C=C[C@]4(C)[C@H]3[C@@H](O)C[C@@]12C
inactive: Potency [1] | Potency [2] | Potency [3] | Potency [4] | Potency [5] | Potency [6] | Potency [7] | Potency [8] | Potency [9] | Potency [10] | Potency [11] | Potency [12] | Potency [13] | Potency [14] | Potency [15] | activity, negative = cell killing [16, 20] -9.58% | activity, negative = cell killing [16, 21] -6.5% | activity, negative = cell killing [16, 22] -6.46% | activity, negative = cell killing [16, 23] -22.2% | Potency [17]

Cc1ncc(CSSCc2cnc(C)c(O)c2CO)c(CO)c1O
inactive: Potency [1] | Potency [2] | Potency [3] | Potency [4] | Potency [5] | Potency [6] | Potency [7] | Potency [8] | Potency [9] | Potency [10] | Potency [11] | Potency [12] | Potency [13] | Potency [14] | Potency [15] | activity, negative = cell killing [16, 20] -0.0133% | activity, negative = cell killing [16, 21] -10.6% | activity, negative = cell killing [16, 23] 3.55% | Potency [17]

NCCCC[C@H](N[C@@H](CCc1ccccc1)C(=O)O)C(=O)N1CCC[C@H]1C(=O)O
inactive: Potency [1] | Potency [2] | Potency [3] | Potency [4] | Potency [5] | Potency [6] | Potency [7] | Potency [8] | Potency [9] | Potency [10] | Potency [11] | Potency [12] | Potency [13] | Potency [14] | Potency [15] | activity, negative = cell killing ([16]; at 20 µM (top of the series), tumour line C) 16.9% | activity, negative = cell killing ([16]; at 21.2 µM (top of the series), tumour line B) -0.103% | activity, negative = cell killing ([16]; at 21.2 µM (top of the series), tumour line D) -3.03% | activity, negative = cell killing ([16]; at 21.3 µM (top of the series), tumour line A) 10.9% | Potency [17]

CCOC(=O)c1cccc(N)c1
inactive: Potency [1] | Potency [2] | Potency [3] | Potency [4] | Potency [5] | Potency [6] | Potency [7] | Potency [8] | Potency [9] | Potency [10] | Potency [11] | Potency [12] | Potency [13] | Potency [14] | Potency [15] | activity, negative = cell killing [16, 20] -17.6% | activity, negative = cell killing [16, 21] 2.11% | activity, negative = cell killing [16, 23] -0.117% | Potency [17]
